Laboratory results from the supplement of paper PMC13380429.

System: Vero E6 infected with SARS-CoV-2
Assay: inhibition of SARS-CoV-2 cytopathic effect; higher = more antiviral protection, active = above 15
Details: 8.33 nM; 48 h

| Structure (SMILES) | inhibition of SARS-CoV-2 cytopathic effect |
| --- | --- |
| CCCOc1ccc2[nH]c(NC(=O)OC)nc2c1 [oxibendazole] | -0.7% (inactive) |
| O=C(O)C(Cl)Cl [dichloroacetate] | 1.34% (inactive) |
| O=C(O)c1ccc(OCCn2ccnc2)cc1 [dazoxiben] | 2.92% (inactive) |
| C[C@@H](NCc1cc(Br)cc2nc(O)c(O)nc12)P(=O)(O)O | 3.65% (inactive) |
| CC[C@H](C)[C@H](N)C1=N[C@H](C(=O)N[C@@H](CC(C)C)C(=O)N[C@H](CCC(=O)O)C(=O)N[C@H](C(=O)N[C@H]2CCCCNC(=O)[C@H](CC(N)=O)NC(=O)[C@@H](CC(=O)O)NC(=O)[C@H](Cc3cnc[nH]3)NC(=O)[C@@H](Cc3ccccc3)NC(=O)[C@H]([C@@H](C)CC)NC(=O)[C@@H](CCCN)NC2=O)[C@@H](C)CC)CS1 [bacitracin] | 2.89% (inactive) |
| CCOc1ccc(NC(=S)N2CCC(C(O)(c3ccccc3)c3ccccc3)CC2)cc1 | -1.73% (inactive) |
| CCN1CCN(Cc2ccc(-c3cc4c(N[C@H](C)c5ccccc5)ncnc4[nH]3)cc2)CC1 | 0.57% (inactive) |
| C[C@](O)(COc1ccc(C#N)cc1)C(=O)Nc1ccc(C#N)c(C(F)(F)F)c1 [ostarine] | -1.03% (inactive) |
| COc1ccc2c(c1)C(C(=O)N(Cc1ccc(N(C)C)cc1)c1ccc(C(C)C)cc1)CCC2 (stereo unspecified) | 0.34% (inactive) |
| CCS(=O)(=O)CCn1c([N+](=O)[O-])cnc1C [tinidazole] | -2.91% (inactive) |
| CCOc1ccccc1OC(c1ccccc1)C1CNCCO1 (stereo unspecified) [reboxetine] | 1.82% (inactive) |
